In all, about 1,700 compounds were measured (“T2 sensor activation Q score (MG/GFP ratio z-score vs DMSO controls)”: median about 0.3, highest 2% from about 1.9 on). What follows is part of a selection rich in the highest values, with near analogues and random picks from the rest.

We go through 71 compounds from the supplement of paper PMC5407854, “Inhibitor of ppGalNAc-T3-mediated O-glycosylation blocks cancer cell invasiveness and lowers FGF23 levels” (eLife, 2017).

The test deals with ppGalNAc-T2 sensor. In words: T2 sensor activation Q score (MG/GFP ratio z-score vs DMSO controls) (SD units); higher = more sensor activation (inhibition of ppGalNAc-T2 glycosylation). The following applies: HEK293 sensor cells; 10 µM; 6 h. The procedure:
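Cells were treated with compound at 10 uM for 6 h, then MG/GFP ratio was read by flow cytometry (10,000 cells per well, duplicate wells). Q = (R - R_neg)/SD_neg relative to DMSO vehicle controls; the signal rises when the glycosyltransferase is inhibited.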
For `Cc1cc2cc3c(=O)[nH]c(=O)[nH]c3nc2cc1C`, the “T2 sensor activation Q score” value turned out to be -0.35.

For `Nc1nc(N)c2c(ccc3nccc32)[nH]1`, the “T2 sensor activation Q score” value was determined as 1.3.

With `COC(=O)C[C@](O)(CCCC(C)(C)O)C(=O)O[C@@H]1C(OC)=C[C@]23CCCN2CCc2cc4c(cc2[C@H]13)OCO4`, the “T2 sensor activation Q score” value came out at 4.5.

In the case of `CCOC(=O)/C=C/c1nc(C(=O)OCC)c(C)c(=O)[nH]1`, the “T2 sensor activation Q score” value was -0.1.

As to `Cc1ccc(S(=O)(=O)NC(=O)Nc2nccs2)cc1`, the “T2 sensor activation Q score” value was -1.2.

On to `C/C(=N/O)[C@H]1CC[C@H]2[C@@H]3CC[C@@H]4C/C(=N\O)CC[C@]4(C)[C@H]3[C@@](C)(O)C[C@]12C`, for which the “T2 sensor activation Q score” value was found to be 0.5.

As to `O=c1ccc(Cl)n[nH]1`, the “T2 sensor activation Q score” value was 1.45.

On to `Nc1cc(Nc2ccc(Br)cc2)nc(N)n1`, for which the “T2 sensor activation Q score” value amounted to 0.6.

As for `CN(C)C=Nc1ccc(Cl)c(Cl)c1`, the “T2 sensor activation Q score” value was -1.85.

Consider `CC(C)CCCCCCCCCCCCC(=O)NCC(=O)NC1C(C)OC(Nc2ncnc3nc[nH]c23)C(O)C1O` (stereo unspecified), for which the “T2 sensor activation Q score” value turned out to be 8.6.

In the case of `NC(=O)C1=C(N)c2ccccc2C1c1ccccc1` (stereo unspecified), the “T2 sensor activation Q score” value was 1.4.

In the case of `O=C1C=CC(=O)N1c1ccc(I)cc1Cl`, the “T2 sensor activation Q score” value was determined as -0.45.

Consider `CC(=O)Oc1c(C)c(OC(C)=O)c2c(c1C(C)=O)OC1CC(=O)C(C(C)=O)=C(O)C21C` (stereo unspecified), for which the “T2 sensor activation Q score” value is -1.8.

In the case of `CCCCCCCCC(=O)c1c(OC)oc(C=O)cc1=O`, the “T2 sensor activation Q score” value was 0.5.

For the compound `COc1c(O)ccc2c1CN1CCc3cc4c(cc3C1C2)OCO4` (stereo unspecified), the “T2 sensor activation Q score” value stood at -1.3.

Consider `Clc1ccc(Oc2nc3c(Cl)cccc3s2)cc1Cl`, for which the “T2 sensor activation Q score” value worked out at 0.85.

For `Oc1ccc2ccccc2c1N=Nc1nccs1`, the “T2 sensor activation Q score” value turned out to be 0.9.

In the case of `CCCCCOc1ccc(N2C(=O)C(C)CNC2=S)cc1` (stereo unspecified), the “T2 sensor activation Q score” value was 0.7.

Regarding `Nc1ccc(-c2nc3nc(N)nc(N)c3nc2-c2ccc(N)cc2)cc1`, the “T2 sensor activation Q score” value was found to be 4.95.

As to `O=S1(=O)CCC(N(N=Cc2ccco2)c2ccccc2)C1` (stereo unspecified), the “T2 sensor activation Q score” value is -0.2.

For the compound `C=C1SC(=Nc2c(C)cccc2Cl)N(C(=O)c2sc3ccccc3c2Cl)C12CCCCC2`, the “T2 sensor activation Q score” value was 1.1.

With `COc1ccccc1/C=C(\C#N)C(=O)O`, the “T2 sensor activation Q score” value is 1.4.

As for `C(=C\CSc1ccccn1)/CSc1ccccn1`, the “T2 sensor activation Q score” value is -0.6.

`CSc1ncc2[nH]c(C(O)c3ccccc3)nc2n1` (stereo unspecified): the “T2 sensor activation Q score” value was -0.45.

As for `CCOC(=O)Nc1ccc2nc(N3CCCCCC3)sc2c1`, the “T2 sensor activation Q score” value was 0.95.

Take `Cc1cccc(C(O)C(O)c2cccc(C)n2)n1` (stereo unspecified): the “T2 sensor activation Q score” value was 0.55.

Regarding `COc1ccc2c(c1)CCN1C2CCN2C(=O)CCC21` (stereo unspecified), the “T2 sensor activation Q score” value amounted to 0.9.

On to `O=C(Nc1cccc(-c2nc3ccccc3[nH]2)c1)c1ccc(C(=O)Nc2cccc(-c3nc4ccccc4[nH]3)c2)cc1`, for which the “T2 sensor activation Q score” value was 3.

For the compound `CCCCCC(=O)N1CCCCC1`, the “T2 sensor activation Q score” value worked out at -1.85.

Regarding `CC[C@]1(O)C[C@H]2CN(CCc3c([nH]c4ccccc34)[C@@](C(=O)OC)(c3cc4c(cc3OC)N(C=O)[C@H]3[C@@](O)(C(=O)OC)[C@H](OC(C)=O)[C@]5(CC)C=CCN6CC[C@]43[C@@H]65)C2)C1`, the “T2 sensor activation Q score” value came out at 1.4.

In the case of `O=C(c1ccccc1)c1ccc(Sc2ccc([N+](=O)[O-])cc2)cc1`, the “T2 sensor activation Q score” value was found to be 7.7.

In the case of `Clc1ccc(Nc2nnc(-c3ccc4c(c3)OCO4)o2)cc1`, the “T2 sensor activation Q score” value was -0.7.

Regarding `CCC(=Cc1ccc(CC)cn1)CC`, the “T2 sensor activation Q score” value was 1.85.

Regarding `O=C(Nc1ccc(C2=NCCCN2)cc1)Nc1ccc(C2=NCCCN2)cc1`, the “T2 sensor activation Q score” value is -0.6.

For the compound `CC(=O)OCC1OC(COC(C)=O)(c2ccc(C)cc2)C(OC(C)=O)C1OC(C)=O` (stereo unspecified), the “T2 sensor activation Q score” value stood at 0.15.

As to `Cc1nc(SCC(=O)O)n[nH]1`, the “T2 sensor activation Q score” value was found to be -1.55.

Regarding `NC(=S)N/N=C\c1cc(-c2cccc(N)c2)ccn1`, the “T2 sensor activation Q score” value was 0.

Consider `C1C2CC3C1C3/C2=N\N=C1/C2CC3C(C2)C13`, for which the “T2 sensor activation Q score” value is 0.3.

As for `O=[N+]([O-])c1cc(-c2cccnc2)n[nH]1`, the “T2 sensor activation Q score” value was -0.35.

For the compound `S=c1[nH]c2ccccc2n2cccc12`, the “T2 sensor activation Q score” value is 1.1.

On to `COc1ccc(OC(=O)Nc2ccc([N+](=O)[O-])cc2OC)cc1`, for which the “T2 sensor activation Q score” value is 0.95.

Consider `COC(=O)c1cc(C)[nH]c2c(C)cc3nc4ccccc4c3c12`, for which the “T2 sensor activation Q score” value came out at 0.65.

Take `CCOP(=O)(OCC)/C(C#N)=C/c1c[nH]c2ccccc12`: the “T2 sensor activation Q score” value stood at -0.2.

On to `CC(=O)c1c(O)c(C)c(O)c2c1OC1=CC(=O)/C(=C(/C)N)C(=O)C12C` (stereo unspecified), for which the “T2 sensor activation Q score” value was -1.2.

With `CCN(CC)CCNc1c(C)cc(CO)c(Cl)c1C`, the “T2 sensor activation Q score” value worked out at 0.25.

As for `C(COC1CC2CC1C1C2CC2OC21)OC1CC2CC1C1C2CC2OC21` (stereo unspecified), the “T2 sensor activation Q score” value is 0.15.

`Cc1cn(C2CC(O)C(CO)O2)c(=O)n(Cc2ccccc2)c1=O` (stereo unspecified): the “T2 sensor activation Q score” value is 0.85.

Turning to `CCOC(=O)CCCN(c1[nH]c(C)c(C)c1C#N)S(=O)(=O)c1ccc(C)cc1`, the “T2 sensor activation Q score” value worked out at 1.05.

Regarding `C(=C\c1ccccn1)/c1ccccn1`, the “T2 sensor activation Q score” value worked out at 2.1.

As for `O=C(O)c1cc(O)ccc1N=Nc1ccccc1`, the “T2 sensor activation Q score” value was 1.55.

In the case of `Cc1ccc(Nc2n[nH]c(=S)s2)cc1F`, the “T2 sensor activation Q score” value is -0.95.

In the case of `Nc1ccn(C2OC(CCl)C(O)C2O)c(=O)n1` (stereo unspecified), the “T2 sensor activation Q score” value amounted to -0.65.

With `C1COCCN1.O=C(O)C(C=C(Cl)Cl)N1CCOCC1` (stereo unspecified), the “T2 sensor activation Q score” value worked out at 2.65.

As for `O=C(Nc1ccsn1)c1ccc(Cl)cc1Cl`, the “T2 sensor activation Q score” value stood at 1.25.

On to `Cc1cnc2c(N)cc(C)c(C)c2c1`, for which the “T2 sensor activation Q score” value was determined as 1.15.

In the case of `CCC1(CC)C(=O)NC(=S)N=C1N`, the “T2 sensor activation Q score” value was 1.7.

With `COC(=O)c1ccc(Cn2cnc3c(Cl)ncnc32)cc1`, the “T2 sensor activation Q score” value is 1.6.

Consider `COc1cc(NC(=O)CCl)ccc(=O)c1`, for which the “T2 sensor activation Q score” value was determined as 0.6.

As to `Cc1c(Cl)cccc1Nc1ncccc1C(=O)OCC(O)CO` (stereo unspecified), the “T2 sensor activation Q score” value is -0.65.

For the compound `CC(C)=NNc1ncnc2nc[nH]c12`, the “T2 sensor activation Q score” value came to 1.25.

Take `Cn1c(=O)c2[nH]c(N3CCCCC3)nc2n(C)c1=O`: the “T2 sensor activation Q score” value stood at 2.15.

As to `NC(N)=N/N=C\c1c(Cl)cccc1Cl`, the “T2 sensor activation Q score” value is 0.25.

Consider `COC(=O)c1cc2c(n1S(=O)(=O)c1ccc(C)cc1)C(=O)C(=O)c1[nH]cc(C(=O)OCc3ccccc3)c1-2`, for which the “T2 sensor activation Q score” value was 2.

Turning to `CSC1=NC=C(C#N)C2=NC(c3ccc(Cl)cc3)NN12` (stereo unspecified), the “T2 sensor activation Q score” value was determined as 2.45.

In the case of `OCc1nnn(-c2ccccc2)c1CO`, the “T2 sensor activation Q score” value is 0.8.

As to `Cc1c(COC(=O)NC(C)C)c(COC(=O)NC(C)C)c2n1CS(=O)(=O)C2`, the “T2 sensor activation Q score” value is -0.4.

Turning to `CCN(CC)CCN1c2ccccc2Sc2ccc3ccccc3c21`, the “T2 sensor activation Q score” value was -0.8.

Consider `CCc1nc(N)nc(N)c1-c1ccc(N(C)Cc2ccccc2)c([N+](=O)[O-])c1`, for which the “T2 sensor activation Q score” value was -1.25.

Regarding `Cn1c2c(sc1=O)CCC2`, the “T2 sensor activation Q score” value came out at -0.4.

For the compound `Cc1c2oc3c(C)ccc(C(=O)N[C@@H]4C(=O)N[C@H](C(C)C)C(=O)N5CCC[C@H]5C(=O)N(C)CC(=O)N(C)[C@@H](C(C)C)C(=O)O[C@@H]4C)c3nc-2c(C(=O)N[C@@H]2C(=O)N[C@H](C(C)C)C(=O)N3CCC[C@H]3C(=O)N(C)CC(=O)N(C)[C@@H](C(C)C)C(=O)O[C@@H]2C)c(N)c1=O`, the “T2 sensor activation Q score” value was -1.15.

In the case of `COc1ccc(Cc2nnc(SC)n2-c2ccc(F)cc2)cc1OC`, the “T2 sensor activation Q score” value was 0.45.
